# Results filed as inconclusive are left out. Unmarked numbers belong to inactive results. Calls of active or inactive are those of the source. Calls follow the shape of the dose curve; as a rule, active = well fitted curve in the direction sought with a large enough effect; inconclusive = small, poorly fitted or top-dose-only effect, or another doubt; inactive = no such curve, though single readings can be large; an effect the other way counts as inactive or inconclusive.
# Tests used:
# [1] = Primary qHTS for inhibitors of nuclear receptor binding SET domain protein 2 (NSD2) in an isogenic RCH-ACV NSD2 p.E1099K mutant (9B) (AID 1645876)
# [2] = Primary qHTS for inhibitors of nuclear receptor binding SET domain protein 2 (NSD2) in an RCH-ACV wild type WT cells (2C) (AID 1645877)
# % is scaled to controls: 0 for no effect and ±100 for the full control effect; potency is read from the fitted curve at half-maximal effect.
# Also: nearly all actives have a fitted effect of over 70% in size.
smiles,measurement,setting,value
C[C@@H]1O[C@@H](O[C@H]2[C@H](O)[C@@H](O)[C@H](OC[C@H]3O[C@@H](OC(=O)[C@]45CCC(C)(C)C[C@H]4C4=CCC6[C@@]7(C)CC[C@H](O[C@@H]8OC[C@H](O)[C@H](O[C@@H]9O[C@H](CO)[C@@H](O)[C@H](O)[C@H]9O)[C@H]8O)[C@@](C)(CO)C7CC[C@@]6(C)[C@]4(C)CC5)[C@H](O)[C@@H](O)[C@@H]3O)O[C@@H]2CO)[C@H](O)[C@H](O)[C@H]1O (stereo not given in full),"activity change, negative = viability loss",[1],0.607% [at 9.23 µM]
same,outcome,[2],inactive [at 9.23 µM]
C[C@H](N)C(=O)N[C@@H](Cc1ccc(O)cc1)C(=O)N1CCC[C@H]1C(=O)NCC(=O)N[C@@H](CCCCN)C(=O)N[C@@H](Cc1ccccc1)C(N)=O,"activity change, negative = viability loss",[1],0.961% [at 9.23 µM]
same,outcome,[2],inactive [at 9.23 µM]
CC1C(OC(=O)c2ccccc2)C(O)C2C(C(=O)O)=COC(OC3OC(CO)C(O)C(O)C3O)C12 (stereo not given),Potency,[1],inactive
same,Potency,[2],inactive
C[C@@H]1O[C@@H](O[C@@H]2[C@@H](O)[C@H](O[C@H]3CC[C@@]4(C)C(CC[C@]5(C)C4CC=C4[C@@H]6CC(C)(C)CC[C@]6(C(=O)O[C@@H]6O[C@H](CO)[C@@H](O)[C@H](O)[C@H]6O)CC[C@]45C)C3(C)C)O[C@H](C(=O)O)[C@H]2O)[C@H](O)[C@H](O)[C@H]1O (stereo not given in full),"activity change, negative = viability loss",[1],-9.85% [at 9.23 µM]
same,"activity change, negative = cell killing",[2],-14.9% [at 9.23 µM]
Cn1cncc1C(N)(c1ccc(Cl)cc1)c1ccc2c(c1)c(-c1cccc(Cl)c1)cc(=O)n2C (stereo not given),Potency,[1],4170 nM (active)
same,Potency,[2],833 nM (active)

# From PubChem BioAssay (NCATS)
